# ALDH1A1 inh – inhibitors of human aldehyde dehydrogenase 1A1. 7.3% of 220,000 active. P00352. Potency, µM (top dose mostly 75.3 µM), for inactives: top-dose activity, negative = inhibition, hits mostly inhibitors. Purified ALDH1A1, NADH fluorescence, propionaldehyde substrate;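 also: potency is read from the fitted curve at half-maximal effect; plate controls were no enzyme wells and a reference inhibitor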
# Target sequence (P00352 whole entry, looked up): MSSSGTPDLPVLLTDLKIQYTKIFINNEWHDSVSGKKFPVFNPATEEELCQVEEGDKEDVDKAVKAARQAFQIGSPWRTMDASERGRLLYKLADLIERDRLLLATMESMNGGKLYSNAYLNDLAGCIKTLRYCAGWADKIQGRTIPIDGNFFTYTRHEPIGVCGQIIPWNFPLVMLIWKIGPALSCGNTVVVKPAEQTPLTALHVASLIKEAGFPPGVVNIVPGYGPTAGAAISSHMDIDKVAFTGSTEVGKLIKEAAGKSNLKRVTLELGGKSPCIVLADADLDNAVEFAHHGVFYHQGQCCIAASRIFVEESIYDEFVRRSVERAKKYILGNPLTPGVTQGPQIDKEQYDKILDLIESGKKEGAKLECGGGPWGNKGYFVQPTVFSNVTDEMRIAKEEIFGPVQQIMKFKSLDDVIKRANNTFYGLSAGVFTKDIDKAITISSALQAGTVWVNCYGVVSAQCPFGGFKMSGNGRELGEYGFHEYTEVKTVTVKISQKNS
# PNC inhibitor – blocks assembly of the perinucleolar compartment; PC3M PTB-GFP, PNC prevalence imaging, 16 h; stronger effect = lower value; activity change (PNC), negative = inhibition, % at 10 µM; 3.1% of 140,000 active;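 active = readout at or below -70, meaning at least 70% loss of cells showing the perinucleolar compartment, a nuclear body marking cancer cells; inconclusive = readout between -30 and a set limit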;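 also: plate controls were DMSO wells for no effect and camptothecin positive control wells for full effect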
#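 PC3M cells stably expressing PTB-GFP, 750–1000 cells/well, treated 16 h at 37 °C with compound (23 nl of library stock), in duplicate. After paraformaldehyde fixation and Hoechst stain, imaged at 20x; PNC prevalence scored by image analysis.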
# HPGD inh – blocks human HPGD enzyme activity | Potency, µM, for the others: at the highest dose activity change, negative = inhibition, hits mostly inhibitors | purified HPGD, NADH fluorescence kinetic, PGE2 substrate | P15428 | 4.3% of 150,000 active; also: potency is read from the fitted curve at half-maximal effect
#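 NADH formation kinetics: reaction with 30 uM PGE2 and 1 mM NAD+ (final), 20 nM enzyme, Tris-HCl pH 8 with Tween 20, after 15 min compound preincubation at room temperature. Fluorescence change, last versus first of five reads.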
# An asterisk follows results filed as active; ? = inconclusive; . = no result shown; [ ] = dose if it differs, or a comment. Most compounds without a hit are left out; they make up all but 11% or so of the library. Unless noted, calls follow the shape of the dose curve; as a rule, active = well fitted inhibition curve with a large enough effect (not every such curve was filed as active); inconclusive = small, poorly fitted or top-dose-only effect, or another doubt; inactive = no such curve, though single readings can be large or run the other way. Unless noted, % is scaled to controls: 0 for no effect and ±100 for the full control effect.
SMILES,ALDH1A1 inh,PNC inhibitor,HPGD inh
CC(C)[C@@H](C(=O)OCC(=O)Nc1ccc2c(c1)OCO2)N1C(=O)c2ccccc2C1=O,-8%,52,-2%
O=[N+]([O-])c1ccc(CN2C=NS(=O)(=O)c3ccccc32)cc1,12%,.,.
O=C(OCC(=O)N1c2ccccc2Sc2ccccc21)c1ccc[n+]([O-])c1,24µM*,.,.
COC(=O)C/C=C/[C@@H](C)[C@@H](/C=N/OCC[C@@H]1C=C[C@H](OC(C)=O)[C@@H](COC(C)=O)O1)NS(=O)(=O)c1ccc(C)cc1,?,37,?
O=C(Nc1ccc2c(c1)OCO2)c1ccc(N2CCCC2)c([N+](=O)[O-])c1,16µM*,96,-21%
CCC(=O)Nc1cccc(NC(=S)NC(=O)c2ccccc2Cl)c1,2%,?,-5%
COc1cc(/C=N/n2cnnc2)ccc1OC(=O)c1ccncc1,7%,21,-2%
CCOc1ccc(N2C(=O)/C(=C/c3ccccc3)N=C2SC)cc1,2%,.,.
COc1ccc(-c2csc(/C(C#N)=C/Nc3cc4oc5ccccc5c4cc3OC)n2)cc1,6%,.,.
CCOc1ccc(NC(=S)NNC(=O)c2cc(Br)ccc2Cl)cc1,13µM*,.,.
Cc1cc(C)nc(SC2c3cccc4cccc(c34)C2NS(=O)(=O)c2ccccc2)n1 (stereo unspecified),?,-30,-12%
c1ccc(CSc2nnc(-c3ccncc3)o2)cc1,?,17,-18%
CCCn1c(C)nc2c(NCCCCN(C)C)nc(C)nc21,4%,.,-5%
CCn1c(=O)c([N+](=O)[O-])c(NCC(O)c2ccccc2)c2ccccc21 (stereo unspecified),?,?,16µM*
CCC(=O)N1CCN(c2ccc(NC(=O)c3ccc([N+](=O)[O-])o3)cc2Cl)CC1,14µM*,.,.
CC(C)(C)c1ccc(C(=O)Nc2ccc(Cl)cc2)cc1,4%,-13,-17%
O=C(Nc1nnc(-c2cccnc2)o1)c1cccc(Cl)c1,7%,.,.
COc1c(/C=N/NC(N)=S)c(C)nn1-c1ccccc1,-2%,9,-18%
C/C(=N\NC(=O)c1cccc(F)c1)c1ccc(Br)s1,-12%,17,-5%
COC(=O)NC(c1ccccc1)c1c[nH]c2ccccc12 (stereo unspecified),6%,.,-5%
Cc1noc(C)c1COc1cccc(C(=O)NCc2ccccc2Cl)c1,-26%,?,16µM*
O=C1CS/C(=N/N=C2CCCC2)N1,-4%,.,.
C/C=C(\C)CN1CCN(c2cccc(C)c2C)CC1,1%,30,?
CC1=CN2C(=N)/C(=C/c3ccco3)C(=O)N=C2S1,13µM*,-14,-21%
C=CCn1c(O)c(N=NC(=O)CNC(=O)c2ccco2)c2ccccc21,?,19,-12%
SMILES,ALDH1A1 inh,PNC inhibitor,HPGD inh
CC(C)Oc1ccc(CNC(=O)Cn2c(=O)oc3ccccc32)cc1,-10%,20,20µM*
C=C(CC1([C@@H](NP(=O)(c2ccccc2)c2ccccc2)[C@H]2C[C@@H]2CCCC)CC1)c1cccc(OC)c1,?,.,-17%
COc1ccccc1OCCNC(=O)c1cc(F)c(F)cc1Cl,-11%,30,-18%
O=C(CSc1cc([N+](=O)[O-])cc(S(=O)(=O)Cc2ccccc2)c1)NC1CC1,25µM*,?,22µM*
COC(=O)c1cc(OC)c(OC)cc1NC(=O)c1c(-c2ccccc2Cl)noc1C,28µM*,18,-12%
O=C(CN1CCN(Cc2ccccc2F)C1=O)NCc1ccco1,0%,-7,-11%
CN(C)CC#Cc1cncc(C(=O)NNC(=O)Nc2ccc(Cl)cc2)c1,25µM*,.,.
C/C(=N\NC(=O)c1ccc(NS(=O)(=O)c2cccs2)cc1)c1cccs1,4%,.,.
CC(C)CNC(=O)c1ccc(NC(=O)c2ccccc2[N+](=O)[O-])cc1,-1%,-84*,?
COCCSc1ccccc1C(=O)Nc1ccc2c(c1)OCO2,-9%,.,.
CC1(C)CC(=O)c2sc(NC(=O)CN3CCCCC3)nc2C1,20µM*,-7,-20%
O=C(O)CC12C[C@H]3C[C@@H](C1)CC(n1ncc(N4CCN(c5ccccc5)CC4)c(Cl)c1=O)(C3)C2,7.9µM*,2,-14%
O=C(O)c1ccc(/C=C/c2nc3sc4c(c3c(=O)[nH]2)CCC4)cc1,16%,.,.
Cc1cccc(NCc2ccc(O)c3ncccc23)c1C,10µM*,.,.
COc1ccc(-n2c(=O)cnc3cnc(N4CCNCC4)nc32)cc1,?,.,-24%
COC(=O)[C@]1(C)CCC(c2ccc(C)cc2)=C(CC(=O)O)C1,-5%[13.5 µM],.,-7%
COc1ccccc1-n1c(CNc2ccc(F)cc2)nnc1SCC(=O)Nc1cc(C)on1,6%,-24,-18%
O=C(Nc1nc(-c2ccccc2)cs1)C1c2ccccc2Oc2ccccc21,1.8µM*,-17,-14%
Cc1cc(C)nc(NC(=O)CN2C(=O)c3ccccc3C2=O)n1,1%,38,-10%
CC1CCN(C(=O)CSc2nc3c(cnn3-c3ccccc3)c(=O)[nH]2)CC1,?,11,?
O=C(O)CSc1nc2c(c(=O)[nH]1)CCCC2,8%,17,.
CC(C)(C)Nc1oc(-c2ccccc2)nc1-c1cccc2ccccc12,?,.,-8%
O=C(CCNS(=O)(=O)c1cccs1)NCc1cccs1,12%,11,0%
CCOC(=O)N1CCN(CCC(=O)Nc2ccc(OC(F)(F)F)cc2)CC1,?,-28,2%
Cc1cc(C)c(S(=O)(=O)c2ccccc2C)c(OCC(C)(C)C)n1,13µM*,?,-14%
SMILES,ALDH1A1 inh,PNC inhibitor,HPGD inh
O=C(COc1ccc(Br)cc1)N1CCN(c2ccc([N+](=O)[O-])c(N3CCCCC3)c2)CC1,4µM*,-8,.
CCCC(=O)Nc1sc(C(=O)OC)c(C)c1C(N)=O,-12%,?,.
O=C(NCC1CCN(c2ccc(S(=O)(=O)N3CCOCC3)cc2)CC1)c1ccc(Cl)cc1,-15%,?,-26%
O=CN(Cc1ccco1)C1(C(=O)NC2CCCCC2)CCCCC1,14µM*,5,3%
CS(=O)(=O)Nc1nnc(SCC(=O)Nc2cccc([N+](=O)[O-])c2)s1,-3%,13,-3%
Cc1ccc(C(=O)Oc2csc(=S)n2C(=O)c2ccc(C)cc2)cc1,3.5µM*,?,5µM*
COC(=O)c1ccc(C(NC(=O)OCc2ccccc2)/C(=C/[C@@H](C)C(=O)NCc2nc3ccccc3s2)c2cccnc2)cc1 (stereo partly specified),-7%,.,-9%
COc1ccc(N=C2O/C(=C/c3sc(=S)n(CC4CCCO4)c3O)N=C2C#N)cc1 (stereo unspecified),1.1µM*,.,.
Cc1ccc(S(=O)(=O)n2nc(-c3cccnc3)nc2N)cc1,7%,?,-9%
COC(=O)c1ccc(/C=N\NC(=O)c2ccc(C)cc2Cl)cc1,3%,62,6%
O=C(NC1=NCCS1)c1ccccc1OCc1ccc(F)cc1,18%,.,.
NC(N)=N/N=C/c1ccccc1,-4%,18,-8%

# Compound activity deposited in PubChem by National Center for Advancing Translational Sciences (NCATS).
